Measurements from the supplement of paper PMC6555819.

Key:
Assay in all cases: PBM binding z-score (relative to random genomic background probes); higher = stronger binding; sequences stand for … in GC…GCGATTGACAGCGTAGAATGAAGG
[1] = system: FXR:RXRa (NR concentration 270 nM, RXRa partner concentration 90 nM)
Method in brief: (§1)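 Custom Agilent 4×180K protein-binding microarrays carried double-stranded probes. Their 34-nt variable regions held direct-repeat seeds, single-nucleotide variants, half-site ablations and random human genomic background sequences. Arrays were incubated 1 h with ligand-free nuclear receptor dimers in PBS pH 7.4, 2% milk, 0.02% Triton X-100, 1 mM DTT, 0.2 mg/mL BSA and 0.4 mg/ml salmon testes DNA. Antibodies against each partner (one per run) detected binding, and scanned fluorescence was regression-normalized. Binding z-scores use random background probes as reference.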

[2] = system: LXRa:RXRa (NR concentration 270 nM, RXRa partner concentration 90 nM)
Method in brief: as §1

[3] = system: LXRa homodimer (NR concentration 270 nM)
Method in brief: as §1

[4] = system: LXRb:RXRa (NR concentration 270 nM, RXRa partner concentration 90 nM)
Method in brief: as §1

[5] = system: LXRb homodimer (NR concentration 270 nM)
Method in brief: as §1

[6] = system: PPARa:RXRa (NR concentration 270 nM, RXRa partner concentration 90 nM)
Method in brief: as §1

[7] = system: PPARg:RXRa (NR concentration 180 nM, RXRa partner concentration 90 nM)
Method in brief: as §1

[8] = system: PPARg:RXRa 270nM:90nM, anti-RXR (NR concentration 270 nM, RXRa partner concentration 90 nM)
Method in brief: as §1

[9] = system: PPARg:RXRa 30nM:10nM, anti-RXR (NR concentration 30 nM, RXRa partner concentration 10 nM)
Method in brief: as §1

[10] = system: PPARg:RXRa 90nM:30nM, anti-RXR (NR concentration 90 nM, RXRa partner concentration 30 nM)
Method in brief: as §1

[11] = system: PPARg:RXRa DBDmut IVT, anti-RXR (DBD mutation: RXRa K156A/R161A, NR concentration 270 nM, RXRa partner concentration 90 nM)
Method in brief: as §1

[12] = system: PPARg:RXRa IVT, anti-PPARg (NR concentration 270 nM, RXRa partner concentration 90 nM)
Method in brief: as §1

[13] = system: PPARg DBDmut:RXRa IVT, anti-PPARg (DBD mutation: PPARg1 K132A/R137A, NR concentration 270 nM, RXRa partner concentration 90 nM)
Method in brief: as §1

[14] = system: PPARg DBDmut IVT, anti-PPARg (DBD mutation: PPARg1 K132A/R137A, NR concentration 270 nM)
Method in brief: as §1

[15] = system: PPARg homodimer (NR concentration 180 nM)
Method in brief: as §1

[16] = system: PXR:RXRa (NR concentration 270 nM, RXRa partner concentration 90 nM)
Method in brief: as §1

[17] = system: PXR homodimer (NR concentration 270 nM)
Method in brief: as §1

[18] = system: RARa:RXR (NR concentration 270 nM, RXRa partner concentration 90 nM)
Method in brief: as §1

[19] = system: RARa homodimer (NR concentration 270 nM)
Method in brief: as §1

[20] = system: RARb:RXRa (NR concentration 270 nM, RXRa partner concentration 90 nM)
Method in brief: as §1

Sequence | PBM binding z-score [1] | PBM binding z-score [2] | PBM binding z-score [3] | PBM binding z-score [4] | PBM binding z-score [5] | PBM binding z-score [6] | PBM binding z-score [7] | PBM binding z-score [8] | PBM binding z-score [9] | PBM binding z-score [10] | PBM binding z-score [11] | PBM binding z-score [12] | PBM binding z-score [13] | PBM binding z-score [14] | PBM binding z-score [15] | PBM binding z-score [16] | PBM binding z-score [17] | PBM binding z-score [18] | PBM binding z-score [19] | PBM binding z-score [20]
GCTTGTAGATCAAGGTCAAGAAAGACTAAGCTAA | 3.17 | 3.25 | 0.618 | 3.02 | 0.0549 | 3.91 | 1.86 | 3.04 | 0.697 | 2.12 | 2.14 | 2.87 | 0.431 | -0.296 | 1.34 | 2.63 | 0.449 | 3.08 | 0.173 | 3.5
ATCGAAAGGTCGAAGGTGAGTAGACCCACCCGAA | 4.66 | 3.33 | -0.000535 | 2.34 | 0.52 | 4.56 | 4.92 | 4.7 | 1.93 | 4.2 | -0.178 | 1.89 | -0.438 | 0.456 | 1.74 | 2.69 | 0.121 | 4.23 | 0.557 | 3.83
AGAATGAGGTTAAGGTCAGGGAAACAGAATACAT | 5.36 | 4.12 | 0.675 | 3.93 | 0.526 | 5.21 | 5.25 | 5.04 | 2.44 | 4.29 | 3.24 | 4.55 | 1.51 | 0.964 | 3.35 | 3.77 | 1.59 | 4.47 | 2.44 | 4.27
TCTTGTTGATCAATAGAGGTTAAGAAAGTGCGCT | 0.549 | 3.17 | 0.564 | 2.1 | 0.134 | 2.02 | -0.0546 | 1.87 | 2.82 | 2.46 | 1.5 | 0.913 | 0.422 | 1.13 | 0.192 | 2.89 | 0.147 | 1.71 | 0.519 | 1.05
ATAACGAGGGCAATGAGTTGATAGCACGGGTGGC | 0.269 | 0.688 | -0.402 | 0.00885 | 0.11 | 1.23 | 1.8 | 1.31 | 0.221 | 0.999 | 3.37 | 2.77 | 1.02 | 0.667 | 0.411 | 2 | 5.03 | 0.222 | -0.438 | 2.02
TCATATAGGTAAAAGGTGTAAGTCGGTGTGGTAA | 1.13 | 1.12 | -0.0427 | 1.14 | 0.187 | 3.18 | 5.19 | 6.1 | 5.92 | 7.17 | 4.99 | 3.58 | 1.13 | 0.898 | 1.04 | 0.588 | 0.592 | 0.719 | 0.894 | 0.49
GCGACTCGGGCAAAGCAGGTTACCATAAGGTTGG | -0.00273 | -0.166 | -0.636 | -0.448 | -1.41 | 0.221 | 0.413 | -0.165 | -0.926 | -0.846 | 0.437 | 0.613 | -1.22 | -1.92 | -0.783 | -0.339 | -0.681 | 0.418 | -0.821 | 0.403
TCTAGTTGGTCAAAGGTCACACTCTCGAAATGCG | 5.93 | 5.66 | 3.78 | 5.32 | 1.9 | 6.47 | 11.1 | 9.87 | 10.5 | 10.6 | 3.65 | 6.05 | 1.12 | 1.37 | 5.48 | 5.85 | 1.74 | 7.41 | 3.43 | 4.92
CAGCCTTGGTCAGGGCCAGTATAGGAGGAACGTT | -0.896 | -0.936 | -0.824 | -0.976 | -1.46 | -0.531 | -0.0449 | -0.51 | -0.686 | -0.517 | -0.703 | -0.873 | -1.09 | -1.73 | -1.21 | -0.903 | -0.901 | -0.84 | -0.916 | 0.481
CGCCCAAGGTCAAGGTCAGTGAAAGAGACTCGAA | 7.66 | 5.71 | 1.02 | 4.47 | 1.05 | 5.96 | 6.1 | 5.9 | 2.41 | 4.9 | 3.15 | 4.18 | 0.61 | -0.556 | 3.84 | 4.83 | 0.538 | 5.32 | 1.22 | 5.62
CCTATTAGTTGACCATATGGGCAACCGAAGCTCG | 0.27 | 0.454 | 0.368 | 0.353 | 0.853 | -0.034 | 0.453 | 0.317 | -0.521 | -0.00655 | 0.421 | 1.14 | 0.935 | 0.461 | 0.842 | 0.0373 | 0.489 | 0.314 | 1.68 | 0.652
TAGCCTAGGTCATGCGGGCCAGTGTAGTGTCGGC | 3.71 | 2.88 | -0.0482 | 1.38 | -0.348 | 3.17 | 1.5 | 2.27 | -0.122 | 1.26 | 1.76 | 2.75 | -0.395 | -0.723 | 0.153 | 1.23 | -0.733 | 1.69 | -1.29 | 3.72
ATATGTAGGTTAGCTGGGGTCATTAAGACTAGGC | 4.6 | 5.39 | 2.55 | 4.58 | 1.38 | 5.13 | 5.69 | 4.89 | 2.49 | 4.2 | 7.01 | 6.64 | 3.24 | 2.7 | 2.8 | 5.91 | 3.46 | 5.15 | 1.22 | 3
CCTAGCAGGCCAATCTGGGTCACTCACGGCTTGA | 0.571 | 1.17 | -0.195 | 0.493 | -0.78 | 2.81 | 1.85 | 1.92 | -0.256 | 1.18 | 4.16 | 4.93 | -0.714 | -0.428 | 0.645 | 0.777 | -0.161 | 1.18 | -0.509 | 1.56
GCATATAGGTAATACAAAGTGAAAGTCCGATTGT | -0.614 | -0.368 | -0.219 | -0.304 | -0.361 | 0.632 | 1.12 | 0.884 | 0.583 | 0.849 | 4.28 | 2.73 | 0.942 | 1.36 | -0.267 | -0.28 | -0.0675 | -0.178 | 0.391 | -0.152
ACTAGCAGGCCAAGGGTCACTGAAGATTAGTCCG | 3.07 | 2.89 | 0.0691 | 2.66 | -0.585 | 4.73 | 8.44 | 7.62 | 6.5 | 8.43 | 1.21 | 4.08 | 0.528 | 0.377 | 5.87 | 3.39 | -0.283 | 4.86 | 0.818 | 3.76
ATCTCTAGGTAACCAAATTCAGTGAATGCCGAAC | 0.306 | 0.196 | 0.385 | 0.283 | 0.743 | 0.476 | 0.6 | 0.634 | 0.182 | 0.59 | 3.66 | 2.72 | 0.888 | 0.995 | 0.658 | 0.0913 | 0.615 | 0.166 | 0.995 | 0.377
CGAACTAGGTCATTGACAGGTCAGTGAATAGTAA | 4.77 | 4.22 | 2.06 | 3.2 | 0.218 | 5.01 | 7.86 | 6.55 | 3.81 | 6.32 | 8.05 | 7.99 | 2.07 | 0.617 | 3.26 | 3.56 | 0.482 | 5.11 | 0.887 | 4.25
TAGCCTATGTCATTCAGGGGCCAGTATAGAAAGC | -0.275 | -0.326 | -0.461 | -0.0773 | 0.117 | -0.00609 | 0.175 | -0.205 | -0.271 | -0.159 | 0.367 | 0.511 | -0.0468 | 0.315 | -0.12 | -0.141 | -0.435 | 0.125 | -0.558 | 0.742
